The list is not random: actives were taken first. Their share in the collection is about 13%.
G9a block = qHTS Assay for Inhibitors of Histone Lysine Methyltransferase G9a | Potency, µM (doses to about 102 µM), for the others: top-dose activity, negative = inhibition, most hits filed as inhibitors | actives 8.8% (n = 350,000) | Histone-lysine N-methyltransferase EHMT2 (Homo sapiens), Q96KQ7 | G9a H3K9 monomethylation, AlphaScreen, 2 h; further: potency means the concentration at half of the fitted maximal effect; on the % scale 0 is the no-effect control and ±100 the full control effect; nearly all actives have a fitted effect of over 75% in size
Target sequence (Q96KQ7 913-1193 limits assumed): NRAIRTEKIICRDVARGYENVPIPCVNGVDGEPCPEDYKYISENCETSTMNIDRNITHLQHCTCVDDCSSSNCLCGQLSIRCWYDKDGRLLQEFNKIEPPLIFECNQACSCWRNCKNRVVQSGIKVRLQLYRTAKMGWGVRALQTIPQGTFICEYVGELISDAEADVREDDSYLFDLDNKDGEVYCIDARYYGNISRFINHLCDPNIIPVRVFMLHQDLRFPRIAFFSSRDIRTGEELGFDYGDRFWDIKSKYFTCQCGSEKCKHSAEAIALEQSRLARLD
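AlphaScreen read-out: biotin-H3K9 peptide (500 nM) methylation by 20 nM enzyme with 20 uM SAM, 2 h at room temperature after 15 min compound preincubation; anti-monomethyl H3K9 antibody plus donor/acceptor beads, 10 min dark.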
miR-21 reporter = qHTS Assay for Modulators of miRNAs and/orActivators of miR-21; 340,000 tested, under 10 active; Potency, µM (titrated, usually from 38.3 µM), without a hit: at the top dose activity change, positive = activation, hits mostly activators; AID 2288, 2010; HeLa miR-21 FLuc reporter, luciferase, 48 h;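 further: % of control where 0% means no effect; miR-21 action dims this reporter so a rising signal means less miR-21 action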
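Luminescence from a firefly luciferase reporter carrying a miR-21 binding site downstream, stably expressed under a CMV promoter in HeLa cells that make miR-21 endogenously, reports miRNA modulation after 48 h compound exposure up to approximately 40uM final.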
JMJD2E inh = qHTS Assay for Inhibitors of Human Jumonji Domain Containing 2E (JMJD2E); JMJD2E catalytic domain, FDH-coupled NADH fluorescence (FDH is formaldehyde dehydrogenase); Potency, µM (top dose mostly 57.1 µM), for the others: top-dose activity change, negative = inhibition, hits mostly inhibitors; actives 1.6% (n = 230,000); AID 2147, 2009; active means well fitted inhibition curve with a large enough effect, not every such curve was filed as active; inconclusive means small, poorly fitted or top-dose-only effect, or another doubt; inactive means no such curve, though single readings can be large or run the other way;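 further: potency means the concentration at half of the fitted maximal effect; 0% = wells with enzyme and -100% = buffer wells without enzyme; nearly all actives have a fitted effect of over 50% in size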
Target sequence (B2RXH2 1-337 limits assumed): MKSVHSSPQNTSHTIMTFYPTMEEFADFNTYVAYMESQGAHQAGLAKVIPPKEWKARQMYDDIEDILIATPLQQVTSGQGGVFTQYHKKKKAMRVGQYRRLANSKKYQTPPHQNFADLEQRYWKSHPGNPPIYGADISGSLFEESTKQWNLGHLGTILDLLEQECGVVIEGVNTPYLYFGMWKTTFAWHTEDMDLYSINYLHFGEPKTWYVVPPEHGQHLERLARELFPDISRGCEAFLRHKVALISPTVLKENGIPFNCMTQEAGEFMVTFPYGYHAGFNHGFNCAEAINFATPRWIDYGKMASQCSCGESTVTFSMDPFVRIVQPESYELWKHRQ
ALDH1A1 block = qHTS Assay for Inhibitors of Aldehyde Dehydrogenase 1 (ALDH1A1). Potency, µM (highest dose often 75.3 µM), inactives show top-dose activity, negative = inhibition, actives largely listed as inhibitors. actives 7.3% (n = 220,000). Aldehyde dehydrogenase 1A1 (Homo sapiens), P00352. Purified ALDH1A1, NADH fluorescence, propionaldehyde substrate; active means well fitted inhibition curve with a large enough effect, not every such curve was filed as active; inconclusive means small, poorly fitted or top-dose-only effect, or another doubt; inactive means no such curve, though single readings can be large or run the other way;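 further: potency means the concentration at half of the fitted maximal effect; plate controls were no enzyme wells and a reference inhibitor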
Sfp PPTase inh = qHTS Assay for Inhibitors of Bacillus subtilis Sfp phosphopantetheinyl transferase (PPTase); actives 3.5% (n = 310,000); 4'-phosphopantetheinyl transferase ffp (Bacillus subtilis), Q9F4F7; AID 1490, 2009; Biochemical Sfp PPTase activity, qHTS; Potency, µM, inactives show largest response in the series, negative = inhibition, most hits filed as inhibitors;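 further: the enzyme is Sfp with the accession as filed and its product quenches rhodamine fluorescence; potency means the concentration at half of the fitted maximal effect; 0% = enzyme reaction without inhibitor and -100% = no enzyme wells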
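Buffer: 50 mM Hepes-Na pH 7.6, 10 mM MgCl2, 0.01% Nonidet P-40, 0.01% BSA. Enzyme 15 nM, pre-exposed to compound 15 min; substrates then added and fluorescence change tracked over 30 min.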
LMNA splice mod = qHTS Assay for Modulators of Lamin A Splicing | HeLa LMNA splicing GFP/RFP minigene ratio, 48 h | Potency, µM (series often up to 46.1 µM), for the others: at the highest dose ratio change, negative = inhibition, actives largely listed as inhibitors | actives 0.01% (n = 200,000); active means well fitted inhibition curve with a large enough effect in the signal ratio, with a control signal flat, not every such curve was filed as active; inconclusive means small, poorly fitted or top-dose-only effect, or effect the other way, or a change in a side signal; the % refers to the signal ratio; further: potency means the concentration at half of the fitted maximal effect; on the % scale 0 is the no-effect control and ±100 the full control effect
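Read-out is the ratio of GFP to DsRed2 object intensity, acquired by 488 nm laser-scanning cytometry on HeLa lamin A-EGFP minigene reporter cells. Compound incubation 48 hrs at 37 °C in Opti-MEM with 2% FBS; DMSO 0.5% final.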
The depositor's hits bear a star; ? = inconclusive; . = not tested or not shown; [ ] = dose if it differs, or a comment. Unless noted, the call rests on the fitted dose curve; in most records, active means well fitted curve in the direction sought with a large enough effect; inconclusive means small, poorly fitted or top-dose-only effect, or another doubt; inactive means no such curve, though single readings can be large; an effect the other way counts as inactive or inconclusive.

SMILES	G9a block	miR-21 reporter	JMJD2E inh	ALDH1A1 block	Sfp PPTase inh	LMNA splice mod
Cc1ccc(NC(=O)CC2SC3=NCCCN3C2=O)c(C)c1 (stereo not given)	0.708µM*	-3.5%	-3.6%	1µM*	?	-4.3%
CCCCNC(=O)C1CCC(Cn2c(=O)c3sccc3n(CC(=O)Nc3ccccc3)c2=O)CC1 (stereo not given)	15.2%[59 µM]	-6.0%	.	.	.	?
COC(c1ccccc1)C(C)C(OC)C(C)C(OC)C(C)C(C)=O (stereo not given)	.	.	.	5.4%[13.5 µM]	31.1%	.
Cc1cc(O)c(C=O)c(O)c1C(=O)O	.	.	2.0%	-10.0%	-6.5%	-19.2%
O=c1[nH]c(C2CC2)nc2sc3c(c12)CCCC3	10.7%	-8.4%	-6.3%	-5.9%	22.1%	19.5%[46 µM]
O=Nc1c(O)n(Cc2ccc(Cl)cc2Cl)c2ccccc12	?	-2.8%	0.9%	25.8%	-21.7%	?
Cc1nc(NCCc2ccc(S(N)(=O)=O)cc2)c2c(C)c(C)sc2n1	?	19.6%	-3.5%	-10.2%	-5.2%	?
COc1ccc(CC(=O)NC2CCN(Cc3nnnn3C(C)(C)C)CC2)cc1OC	?	0.8%	-1.0%	25.1µM*	4.1%	10.1%
CC(=O)OCC(=O)[C@@]1(O)[C@H](C)C[C@@H]2[C@H]3CCC4=CC(=O)C=C[C@]4(C)[C@]3(F)[C@@H](O)C[C@@]21C	10.5%[21.5 µM]	.	-3.4%[25.5 µM]	-1.8%[20.9 µM]	6.3%	?
COc1ccc(CNc2nc(-c3ccco3)nn2C(=O)c2ccccc2C)cc1	?	-36.5%	.	.	.	.
Oc1ccc(C=Nc2ccc(N3CCOCC3)cc2)c(O)c1	1.58µM*	0.3%	?	-12.4%	-7.0%	-4.3%
CC(OC(=O)Cn1[nH]c(=O)c2ccccc2c1=O)C(=O)Nc1ccc(F)cc1 (stereo not given)	14.0%[0.501 µM]	.	.	.	.	.
COc1ccc(C(=O)/C=C/c2ccc(OC)c(Cn3nnc4ccccc43)c2)cc1	20.7%[59 µM]	29.8%	-18.2%	11.2µM*	3.1%	?
NC(=O)c1ccc(SCC(=O)OCC(=O)N2CCN(C(=O)c3ccco3)CC2)c([N+](=O)[O-])c1	56.2µM*	.	.	.	.	.
CCN(Cc1nc2cc(Cl)ccc2c(=O)[nH]1)C(=O)CN1C(=O)NC2(CCCCC2C)C1=O (stereo not given)	50.1µM*	.	.	.	.	.
O=C(O)/C=C/C(=O)NNc1ncnc2ccccc12	28.5%[12.7 µM]	-30.6%	-10.1%	.	56.2µM*	.
Cc1ccc(C)c(S(=O)(=O)N2CCN(C(=O)c3cccnc3)CC2)c1	95.2%	-5.1%	.	.	9.5%	.
COc1ccccc1CNC(=O)C/C(C)=N/NC(=O)Cc1ccccc1	-5.1%	-5.6%	6.6%	-6.1%	17.0%	-8.2%
O=C(O)CCN1C(=O)C2C3CC(C2C1=O)C1C(c2ccccc2)c2sc(=O)[nH]c2SC31 (stereo not given)	-19.9%	-0.3%	-0.8%	2.2%	-22.7%	5.2%[9.22 µM]
COc1ccccc1N1CCN(C(=O)CSc2nc3ccccc3o2)CC1	?	-6.3%	-2.0%	8.91µM*	-20.6%	11.4%
Cc1ccc(NC(=O)c2ccc(-n3c(C)nnc3C)cc2)cc1F	9.1%[59 µM]	-5.0%	.	.	.	?
COc1ccccc1N1CCN(C(=S)NC(=O)/C=C/c2ccccc2)CC1	4.7%[59 µM]	-63.1%	-4.5%	.	20.2%	.
O=S(=O)(CCSc1nc2ccccc2s1)c1nc2ccccc2s1	7.08µM*	?	-3.2%	0.1µM*	8.6%	?
CSc1nncc(/C(C)=N\Nc2ccccc2C)n1	2.51µM*	-15.1%	-12.9%	?	0.9%	5.6%
COc1ccc(C(=O)NCCc2cc3ccc(C)c(C)c3[nH]c2=O)cc1OC	-28.6%	-0.6%	?	?	1.9%	20.2%[9.22 µM]
SMILES	G9a block	miR-21 reporter	JMJD2E inh	ALDH1A1 block	Sfp PPTase inh	LMNA splice mod
COc1ccc(C(=O)N2CCC[C@@]3(CCN(Cc4nccs4)C3)C2)cc1	-6.8%[12.7 µM]	.	.	8.91µM*	14.5%	.
Cc1ccc(CN2CCCN(C)CC2)c(C)c1	3.55µM*	1.9%	.	.	-18.9%	.
CC1CCCN(C(=O)c2ccc(-c3ccccc3Cl)o2)C1 (stereo not given)	44.7µM*	.	.	.	.	.
COc1ccc(NC(=O)CC2C(=O)N(c3ccc(F)cc3)C(=O)N2Cc2ccc3c(c2)OCO3)cc1 (stereo not given)	-32.2%[59 µM]	6.9%	.	.	.	.
Cc1cccc(NC(=S)N=Nc2c(O)n(CN3CCOCC3)c3ccccc23)c1C	29.5%[59 µM]	?	10.3%	4.7%	13.4%	?
COc1cccc(OCC(O)CN2CCC(CN3C(=O)c4cccc5cccc(c45)C3=O)CC2)c1 (stereo not given)	?	19.9%	?	?	-2.7%	.
CC(=O)N1CCc2c(sc3nc(SCC(N)=O)n(-c4ccc(F)c(Cl)c4)c(=O)c23)C1	?	1.9%	.	.	.	.
CN1CCN(C(=S)NC(=O)/C=C/c2ccccc2)CC1	50.1µM*	-7.8%	-4.7%	-4.9%	1.4%	-5.5%
COc1ccc(NC(=O)Cn2c(=O)n(-c3ccccc3)c(=O)c3c4c(sc32)CCCC4)cc1	10.1%[59 µM]	-1.7%	.	.	.	.
CCN(CC)CCNC(=O)C(=O)Nc1cc2c3c(c1)CCC(=O)N3CCC2	3.5%	6.0%	.	.	16.1%	.
CCC(C)c1ccccc1OCCOCCN1CCCC1 (stereo not given)	12.6µM*	-4.8%	9.7%	-13.9%	-9.5%	0.3%
O=C(c1ccccc1Cl)N1CCCC(c2nc3c(nnn3Cc3ccc(F)cc3F)c(=O)[nH]2)C1 (stereo not given)	5.7%[59 µM]	-0.4%	.	.	.	.
COC(=O)C(C(C)=O)C1=C/C(=N\S(=O)(=O)c2ccc(C)cc2)c2ccccc2C1=O (stereo not given)	44.7µM*	9.4%	?	?	?	9.9%
CCc1ccc(N2CC(C(=O)Nc3nc4ccc(S(C)(=O)=O)cc4s3)CC2=O)cc1 (stereo not given)	39.8µM*	8.8%	.	.	-22.1%	.
CC(c1ccccc1)C1CC(=O)N(Cc2ccco2)C1=O (stereo not given)	?	-3.4%	-4.1%	8.91µM*	22.4µM*	13.4%
CN(C)c1ccc(/C=N\NC(=O)c2cnc3ccccc3c2)cc1	.	.	.	-12.1%[13.5 µM]	.	.
Cc1nn(C)c(C)c1CN(C)C(=O)c1cc2nc(-c3ccco3)cc(C(F)(F)F)n2n1	?	-4.5%	?	?	10.7%	-3.4%
COC(=O)c1[nH]c2cc(OC)ccc2c1N	3.55µM*	-4.2%	?	?	25.1µM*	2.6%
COc1ccc(-n2nc(C(=O)NCC(=O)N3CCN(c4ccccn4)CC3)c3ccccc3c2=O)cc1OC	2.8%	-1.7%	-1.1%	-0.3%	26.3%	?
